Compound activity (PubChem)
TRHR ag = activates the human TRH receptor. activation, % at 2 µM. TRHR cells, calcium flux fluo-8, FDSS agonist mode. hit rate 0.18% among 360,000. P34981; also: 0% is about no effect
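Steps: seed TRHR cells overnight; add fluo-8 no-wash Ca dye, RT 30 min–1.5 h; record 10 s baseline; pin-transfer compounds; monitor fluorescence 1 cycle/s for the agonist window. Calcium increases flag candidate agonists.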
D1 potentiator = enhances dopamine response at the human D1 receptor | hit rate 0.036% among 360,000 | HEK293 TREx D1 cells, calcium flux, dopamine EC20 potentiation | P21728 | potentiation, % at 10 µM; in the data active = potentiation above about 30%; also: 0% is about no effect
Target sequence (P21728 whole entry, looked up): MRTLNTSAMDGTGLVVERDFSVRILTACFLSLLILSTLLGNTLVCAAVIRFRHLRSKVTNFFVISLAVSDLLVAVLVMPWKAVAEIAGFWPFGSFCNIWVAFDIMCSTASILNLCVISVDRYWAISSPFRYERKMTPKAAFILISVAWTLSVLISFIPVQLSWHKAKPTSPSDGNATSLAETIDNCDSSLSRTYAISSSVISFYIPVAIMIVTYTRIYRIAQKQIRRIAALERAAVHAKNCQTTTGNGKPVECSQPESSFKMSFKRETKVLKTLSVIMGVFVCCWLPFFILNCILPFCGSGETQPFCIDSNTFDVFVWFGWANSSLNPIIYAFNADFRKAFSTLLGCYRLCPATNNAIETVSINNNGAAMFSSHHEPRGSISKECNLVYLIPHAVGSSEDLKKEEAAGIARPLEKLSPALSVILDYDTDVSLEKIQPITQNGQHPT
TRHR enhancer = TRH receptor (human) allosteric enhancement; P34981; TRHR cells, fluo-8 calcium fluorescence, EC20 TRH enhancement; enhancement, % at 2 µM; hit rate 0.66% among 360,000; in the data active = enhancement above about 30%; also: 0% is about no effect
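Enhancer read-out: after compound pinning and an initial kinetic agonist-mode read, an EC20 of TRH (10 nM final) was injected and fluo-8 calcium signal (Ex 480/Em 530) followed at 1 s/cycle for 100 cycles in TRHR-expressing cells.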
D1 agonist = human D1 receptor agonism; activation, % at 2 µM; hit rate 1% among 360,000; HEK293 T-REx D1 cells, calcium flux, agonist mode; P21728; also: 0% is about no effect
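Tetracycline-induced HEK293 TREx D1 cells, force-coupled to calcium signalling, were dye-loaded with a no-wash calcium kit. Compound was pin-added after a 10 s baseline. Fluorescence was read kinetically at 1 cycle/s for 180 s, with calcium rises flagged as agonism.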
D1 antagonist = antagonists of human D1 dopamine receptor | HEK293 TREx D1 cells, calcium flux, dopamine EC80; hits give low values | P21728 | activity change, negative = inhibition, % at 10 µM | hit rate 3.2% among 360,000 | AID 504652; in the data active = activity change below about -30%; also: % is scaled to controls: 0 for no effect and ±100 for the full control effect
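Antagonism measured as reduced calcium response to an EC80 dopamine addition following 180 s compound pre-read; cells were inducible HEK293 Trex D1 plated overnight at 30 C, read kinetically at 1 cycle/sec.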
* = called active by the depositor; nt = no result given; ! = not confirmed by another sample. The list is not random: actives were taken first. Their share in the collection is about 4.6%. Rule as the data show it, unless noted: active = activation above about 30%; inactive = the rest.

SMILES	TRHR ag	D1 potentiator	TRHR enhancer	D1 agonist	D1 antagonist
Cc1ccc(C)c(NC(=O)c2cnn(-c3cccc(F)c3)c2C2CCN(C(=O)OC(C)(C)C)CC2)c1	1.5	-1.7	2.5	3.2	14.2
COc1ccc(CNC(=O)C(=O)NCC(c2cccs2)S(=O)(=O)c2ccc(C)cc2)cc1 (configuration not stated)	0.0	0.0	0.5	9.7	nt
Fc1ccc(-c2n[nH]c(=S)n2Cc2ccccc2)cc1	-1.6	-6.0	-4.6	-0.9	-3.1
CCCNC(=S)N1CCN(C(c2ccccc2)c2ccccc2)CC1	-0.4	-6.8	-6.5	0.8	-32.8*
Cc1cc(NC(=O)c2c(Cl)cccc2Cl)no1	-0.8	-4.7	30.4*	2.5	13.7
COc1ccc(CC(=O)N2CCc3cc(OC)c(OC)cc3C2COc2ccc(OC)cc2)cc1 (configuration not stated)	0.8	-1.8	7.3	4.8	-9.2
CCOC(=O)c1sc(=S)n(Cc2ccccc2)c1C	-0.2	-0.5	-8.1	6.5	-30.6*
COC(=O)c1ccccc1NC(=S)NC(=O)C1CCCCC1	0.2	-8.3	2.0	2.5	-64.5*
C/C=C(\C)CN1CCc2cc(OC)c(OC)cc2C1	-0.2	-3.7	31.8*	9.4	14.3
O=c1c(/C=C(\O)c2ccccc2)nc2ccccc2n1-c1ccccc1	46.6*	3.8	-2.6	169.4*	2.6
COc1ccc(NC(=S)N(CCO)Cc2ccccc2)cc1	0.2	-5.5	-5.5	0.7	0.4
CCOc1ccc(-n2c(SCC(N)=O)nc3sc4c(c3c2=O)CCN(C)C4)cc1	-0.2	2.1	17.8	1.4	-1.1
O=[N+]([O-])c1ccc(N2CCN(c3ccc(F)cc3)CC2)cc1	1.4	0.8	-0.6	0.7	-11.4
Cc1ccc(C)c(N2CCN(C(=O)CN3C(=O)COc4ccc(S(=O)(=O)N5CCCC5)cc43)CC2)c1	-0.8	3.8	-3.3	-1.4	9.8
Cc1nc(-c2cc(C#N)c(Sc3cccc(C(F)(F)F)c3)nc2C)cs1	2.5	-1.6	-6.9	30.2*	-55.2*
COc1ccc(C(=O)c2oc3ccccc3c2NC(=O)COc2cccc(C)c2C)cc1	-0.2	-0.1	1.1	3.8	1.1
O=C(c1ccc(Cl)cc1)N1CCCC(C(=O)N2CCCCC2)C1 (configuration not stated)	0.0	-4.2	-3.7	2.5	16.4
CCc1ccc(S(=O)(=O)c2nnn3c2nc(NCc2ccccc2)c2cc(Cl)ccc23)cc1	0.4	-2.4	-0.2	8.4	-28.1
N#CCCN(Cc1cccnc1)S(=O)(=O)c1ccc2ccccc2c1	-0.5	-0.4	2.5	0.2	-36.6*
O=C(O)CCCNC(=O)CCCn1nnc2ccccc2c1=O	0.6	-1.6	31.9*	-0.2	5.1
COc1ccc(-n2nc(C(=O)Nc3ccc(Br)cc3C)c3c4ccccc4n(C)c3c2=O)cc1	0.6	-2.4	0.0	1.2	4.0
CC(=O)c1ccc(N2CCN(C(=O)c3nn(Cc4ccccc4)c(=O)c4ccccc34)CC2)cc1	0.3	-6.5	0.8	3.5	-44.9*
COc1ccc2c3c(cccc13)C(=O)CC2	121.8*	-10.4	7.8	52.0*	0.3
O=[N+]([O-])c1ccc(N2CCN(C(=S)Nc3ccc(F)cc3)CC2)cc1	1.1	-4.8	5.4	8.5	-34.3*
NS(=O)(=O)c1ccc(NC(=O)/C=C/c2ccc(S(=O)(=O)NCc3ccco3)cc2)cc1	0.6	-5.2	-5.8	4.9	-43.1*
SMILES	TRHR ag	D1 potentiator	TRHR enhancer	D1 agonist	D1 antagonist
COc1ccc2oc(=O)c(C(=O)NCCc3c(C)[nH]c4c(C)cccc34)cc2c1	-0.2	-1.3	50.6*	-0.9	5.7
COC(=O)c1cc(S(=O)(=O)NCC2CCN(Cc3cccc(F)c3)CC2)cn1C	0.4	-6.9	-3.2	8.6	-39.3*!
CCCC[C@]12Cc3cc(OC)c(OC)cc3C(O1)C1=C(O2)C(=O)c2ccccc2C1=O	0.0	1.6	-3.7	0.2	4.8
CCCNC(=S)NC1CC2CCC(C1)N2Cc1ccccc1 (configuration not stated)	-0.1	-4.4	0.2	1.7	10.5
COc1ccc(NC(=O)C2=CC(c3ccc(C)cc3)=NS(=O)(=O)N2C)cc1OC	0.1	-2.1	0.6	0.7	-9.7
Cc1ccc(NC(=O)C2(c3ccc([N+](=O)[O-])cc3)CCCC2)cc1	4.7	4.6	33.3*	22.7	3.2
O=C(CSc1nc2ccc(NC(=O)C3CCCCC3)cc2s1)NCC1CCCO1 (configuration not stated)	-0.4	-3.6	-3.7	2.6	-5.6
Cc1ccc(C)c(N2CCN(C(=S)Nc3ccc4nc(N5CCN(C)CC5)cc(C)c4c3)CC2)c1	-0.3	-13.2	5.2	17.8	-60.7*
Cc1cc(OCC(=O)N2CCN(c3ccccc3)CC2)c2c(C)cc(=O)oc2c1	0.0	1.4	-1.9	1.2	13.2
COc1cc(O)ccc1C1CC(=O)Nc2c1c(=O)nc(SCc1ccccc1C)n2C (configuration not stated)	-2.1	1.9	3.9	-1.8	-1.0
COc1ccc(C(=O)NCC(C)(C)SCc2c(C)cc(C)cc2C)cc1	-1.7	7.3	-2.6	56.4*	-60.6*
CCc1ccc(NC(=O)CCCc2nnc3n(C(C)CC)c(=O)c4sccc4n23)cc1 (configuration not stated)	0.1	-0.9	7.4	2.4	6.0
COc1ccc(CCN=C(N)C(C)c2ccccc2)cc1OC (configuration not stated)	0.1	-2.7	-1.9	0.5	0.8
COc1ccccc1N1CCN(S(=O)(=O)c2ccc(-c3cc(C(F)(F)F)on3)s2)CC1	0.2	-3.0	12.0	1.1	-12.1
CN(C)S(=O)(=O)c1cccc(CSCc2cccc(S(=O)(=O)N(C)C)c2)c1	1.6	-8.2	0.9	23.0	-36.1*
CSc1oc(-c2ccco2)nc1S(=O)(=O)c1ccccc1	0.0	7.7	-9.1	0.5	9.5
CC1CN(C(=O)CCN2C(=O)c3ccccc3C2=O)CC(C)O1 (configuration not stated)	0.6	-8.6	3.8	2.3	-31.7*
CCOc1c(Cl)cc(CNCC(C)C)cc1OC	0.9	3.2	10.4	6.7	3.8
CC(=O)Nc1ccc(OCC(O)Cn2cnc3ccccc32)cc1 (configuration not stated)	0.5	-3.6	2.1	2.2	-11.5
Cc1ccc(Cl)cc1NC(=O)CN(C)S(=O)(=O)c1ccc2c(c1)n(C)c(=O)c(=O)n2C	-2.1	-2.0	-0.5	2.0	1.2
